What all share (assay): DAPPL (digital affinity profiling via proximity ligation, sequencing); 10 mM Tris-HCl pH 7.5, 50 mM NaCl, 1 mM DTT, 4% glycerol, room temperature, 30 min; GST-TFs on glutathione beads, 16-mer random dsDNA library, 0.1% formaldehyde crosslink after washing; high values mean tight binding
Common to all, as to settings: protein: recombinant; tags: N-terminal GST; dsDNA, one strand shown

Assay [1] deals with T1, ELK1 (Homo sapiens, UniProt P19419 1-428).
T1 sequence: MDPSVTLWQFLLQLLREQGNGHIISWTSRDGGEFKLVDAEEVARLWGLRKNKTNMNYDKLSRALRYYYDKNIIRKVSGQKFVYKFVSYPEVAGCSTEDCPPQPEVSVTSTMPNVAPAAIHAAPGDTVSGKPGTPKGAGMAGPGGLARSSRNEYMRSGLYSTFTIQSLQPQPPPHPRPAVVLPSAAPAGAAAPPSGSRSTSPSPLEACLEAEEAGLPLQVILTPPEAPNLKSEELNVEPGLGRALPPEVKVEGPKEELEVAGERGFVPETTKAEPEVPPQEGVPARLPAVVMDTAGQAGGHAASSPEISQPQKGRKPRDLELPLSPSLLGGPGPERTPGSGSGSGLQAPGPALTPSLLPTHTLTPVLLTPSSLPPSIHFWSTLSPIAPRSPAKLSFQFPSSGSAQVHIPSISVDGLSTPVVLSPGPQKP
The procedure, abridged: (§1)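 Each value of binding signal is a hexamer's read frequency for a factor divided by the same hexamer's frequency in the tag-only sample. Barcoded, bead-captured GST fusions of human transcription factors made in yeast were pooled with that sample and incubated with 200 nmole of a random double-stranded 16-mer DNA library in Tris/NaCl/DTT/glycerol buffer at room temperature for 30 min. Washing, 0.1% formaldehyde crosslinking, proximity ligation, PCR and Illumina NextSeq500 sequencing followed.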

Assay [2] concerns the target T2, GABPA (Homo sapiens, UniProt Q06546 1-454).
T2 sequence: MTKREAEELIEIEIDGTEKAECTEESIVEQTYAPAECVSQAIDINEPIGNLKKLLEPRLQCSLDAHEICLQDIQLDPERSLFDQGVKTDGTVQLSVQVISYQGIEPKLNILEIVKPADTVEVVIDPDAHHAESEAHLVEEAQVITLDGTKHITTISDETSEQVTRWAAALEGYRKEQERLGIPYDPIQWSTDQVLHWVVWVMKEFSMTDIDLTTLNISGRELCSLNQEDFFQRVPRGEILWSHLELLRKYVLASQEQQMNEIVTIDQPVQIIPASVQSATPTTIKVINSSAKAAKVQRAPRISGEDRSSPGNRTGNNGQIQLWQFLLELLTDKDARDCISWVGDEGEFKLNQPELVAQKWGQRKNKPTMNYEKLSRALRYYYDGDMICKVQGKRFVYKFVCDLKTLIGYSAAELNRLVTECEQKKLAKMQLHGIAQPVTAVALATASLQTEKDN
A digest of the protocol:
as §1

The target in assay [3] is T3, ERG (Homo sapiens, UniProt P11308 1-479).
T3 sequence: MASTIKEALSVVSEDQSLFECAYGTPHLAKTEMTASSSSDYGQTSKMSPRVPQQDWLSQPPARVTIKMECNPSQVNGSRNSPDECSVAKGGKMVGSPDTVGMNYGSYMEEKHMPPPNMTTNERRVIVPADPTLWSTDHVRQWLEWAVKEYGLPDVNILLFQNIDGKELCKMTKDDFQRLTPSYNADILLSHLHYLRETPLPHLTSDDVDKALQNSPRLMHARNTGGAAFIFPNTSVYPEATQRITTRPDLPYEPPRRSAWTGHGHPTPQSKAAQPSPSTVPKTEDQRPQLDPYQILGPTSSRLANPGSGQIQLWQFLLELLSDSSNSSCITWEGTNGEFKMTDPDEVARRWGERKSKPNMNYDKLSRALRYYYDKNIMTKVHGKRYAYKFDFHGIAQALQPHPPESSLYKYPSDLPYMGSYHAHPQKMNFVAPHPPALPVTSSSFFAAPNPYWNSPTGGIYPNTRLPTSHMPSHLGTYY
The procedure, abridged: as §1

The target of assay [4] is ELF1 (Homo sapiens, UniProt P32519 1-619). The procedure, abridged:
as §1

The target of assay [5] is T4, EHF (Homo sapiens, UniProt Q9NZC4 1-300).
T4 sequence: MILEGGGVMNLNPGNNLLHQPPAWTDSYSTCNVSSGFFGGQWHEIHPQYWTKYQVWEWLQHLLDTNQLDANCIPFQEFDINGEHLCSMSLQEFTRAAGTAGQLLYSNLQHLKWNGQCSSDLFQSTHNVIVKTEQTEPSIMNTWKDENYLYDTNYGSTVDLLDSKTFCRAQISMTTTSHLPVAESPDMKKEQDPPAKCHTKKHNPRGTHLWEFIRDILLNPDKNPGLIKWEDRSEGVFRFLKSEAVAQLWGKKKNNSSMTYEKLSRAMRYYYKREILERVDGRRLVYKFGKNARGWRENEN
A digest of the protocol:
as §1

In assay [6] the target is SPI1 (Homo sapiens, UniProt P17947 1-270). The procedure, abridged:
as §1

Assay [7] addresses SPIB (Homo sapiens, UniProt Q01892 1-262). A digest of the protocol: as §1
Assay [8] deals with ETV5 (Homo sapiens, UniProt P41161 1-510). A digest of the protocol: as §1
Assay [9] has as its target T5, SPIC (Homo sapiens, UniProt Q8N5J4 1-248).
T5 sequence: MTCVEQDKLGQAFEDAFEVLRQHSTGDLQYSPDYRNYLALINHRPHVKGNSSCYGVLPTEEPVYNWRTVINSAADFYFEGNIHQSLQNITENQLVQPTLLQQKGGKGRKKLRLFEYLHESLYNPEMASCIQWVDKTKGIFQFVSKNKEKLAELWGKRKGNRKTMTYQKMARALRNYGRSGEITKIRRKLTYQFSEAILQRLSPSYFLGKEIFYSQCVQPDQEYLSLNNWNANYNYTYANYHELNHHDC
The procedure, abridged: as §1

For assay [10], the target named is ELF4 (Homo sapiens, UniProt Q99607 1-663). The procedure, abridged: as §1
Assay [11] has as its target T6, ELK4 (Homo sapiens, UniProt P28324-2 1-405).
T6 sequence: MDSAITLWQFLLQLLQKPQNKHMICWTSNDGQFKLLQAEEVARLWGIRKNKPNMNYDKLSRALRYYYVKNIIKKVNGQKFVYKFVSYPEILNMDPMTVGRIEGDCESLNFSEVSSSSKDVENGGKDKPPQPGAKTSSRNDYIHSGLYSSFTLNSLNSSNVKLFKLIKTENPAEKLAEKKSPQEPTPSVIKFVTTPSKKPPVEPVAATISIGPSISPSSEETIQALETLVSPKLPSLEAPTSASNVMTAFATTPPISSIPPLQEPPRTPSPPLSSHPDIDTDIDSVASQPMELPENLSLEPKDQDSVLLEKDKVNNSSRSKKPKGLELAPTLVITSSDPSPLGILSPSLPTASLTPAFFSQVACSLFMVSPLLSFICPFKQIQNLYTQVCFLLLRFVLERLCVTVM
The procedure, abridged:
as §1

In assay [12] the target is T7, ELF3 (Homo sapiens, UniProt P78545 1-371).
T7 sequence: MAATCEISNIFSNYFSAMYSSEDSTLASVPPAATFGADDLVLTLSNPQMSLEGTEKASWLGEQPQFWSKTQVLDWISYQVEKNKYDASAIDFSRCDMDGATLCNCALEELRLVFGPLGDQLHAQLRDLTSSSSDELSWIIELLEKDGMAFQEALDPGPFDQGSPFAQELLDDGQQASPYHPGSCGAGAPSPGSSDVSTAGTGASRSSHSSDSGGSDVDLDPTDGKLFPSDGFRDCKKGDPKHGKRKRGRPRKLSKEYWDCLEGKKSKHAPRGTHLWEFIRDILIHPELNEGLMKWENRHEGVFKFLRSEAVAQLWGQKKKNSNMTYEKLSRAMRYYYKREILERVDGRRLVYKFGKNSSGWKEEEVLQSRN
The procedure, abridged: as §1

Assay [13] has as its target ETV1 (Homo sapiens, UniProt P50549 1-477). The procedure, abridged: as §1
Assay [14] concerns the target T8, ERF (Homo sapiens, UniProt P50548 1-548).
T8 sequence: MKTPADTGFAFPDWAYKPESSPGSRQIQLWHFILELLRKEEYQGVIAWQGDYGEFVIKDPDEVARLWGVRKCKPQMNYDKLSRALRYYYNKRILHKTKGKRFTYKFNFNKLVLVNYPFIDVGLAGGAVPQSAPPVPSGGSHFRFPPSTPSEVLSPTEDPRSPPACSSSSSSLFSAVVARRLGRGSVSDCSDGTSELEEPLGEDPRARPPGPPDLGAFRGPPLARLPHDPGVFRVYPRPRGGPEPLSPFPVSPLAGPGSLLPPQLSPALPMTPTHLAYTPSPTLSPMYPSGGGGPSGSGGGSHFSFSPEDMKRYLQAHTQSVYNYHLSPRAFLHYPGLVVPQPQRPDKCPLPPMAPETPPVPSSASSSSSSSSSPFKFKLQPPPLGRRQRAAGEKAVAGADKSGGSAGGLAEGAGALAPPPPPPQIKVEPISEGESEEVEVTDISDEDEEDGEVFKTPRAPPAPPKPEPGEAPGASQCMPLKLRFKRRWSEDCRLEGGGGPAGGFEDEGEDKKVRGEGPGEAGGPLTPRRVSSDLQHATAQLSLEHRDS
A digest of the protocol: as §1

Assay [15] concerns the target T9, ETV3L (Homo sapiens, UniProt Q6ZN32 1-361).
T9 sequence: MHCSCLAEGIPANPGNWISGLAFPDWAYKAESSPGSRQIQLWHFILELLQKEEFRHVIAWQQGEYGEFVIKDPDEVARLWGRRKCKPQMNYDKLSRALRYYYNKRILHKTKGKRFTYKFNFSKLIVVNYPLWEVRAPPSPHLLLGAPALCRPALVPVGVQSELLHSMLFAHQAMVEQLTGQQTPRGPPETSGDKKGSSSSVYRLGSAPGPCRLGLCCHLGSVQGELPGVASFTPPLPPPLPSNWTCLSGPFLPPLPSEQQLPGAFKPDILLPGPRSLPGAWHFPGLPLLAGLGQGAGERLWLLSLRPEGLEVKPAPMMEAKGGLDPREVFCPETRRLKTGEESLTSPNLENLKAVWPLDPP
The procedure, abridged:
as §1

The target in assay [16] is T10, ETS2 (Homo sapiens, UniProt P15036 1-469).
T10 sequence: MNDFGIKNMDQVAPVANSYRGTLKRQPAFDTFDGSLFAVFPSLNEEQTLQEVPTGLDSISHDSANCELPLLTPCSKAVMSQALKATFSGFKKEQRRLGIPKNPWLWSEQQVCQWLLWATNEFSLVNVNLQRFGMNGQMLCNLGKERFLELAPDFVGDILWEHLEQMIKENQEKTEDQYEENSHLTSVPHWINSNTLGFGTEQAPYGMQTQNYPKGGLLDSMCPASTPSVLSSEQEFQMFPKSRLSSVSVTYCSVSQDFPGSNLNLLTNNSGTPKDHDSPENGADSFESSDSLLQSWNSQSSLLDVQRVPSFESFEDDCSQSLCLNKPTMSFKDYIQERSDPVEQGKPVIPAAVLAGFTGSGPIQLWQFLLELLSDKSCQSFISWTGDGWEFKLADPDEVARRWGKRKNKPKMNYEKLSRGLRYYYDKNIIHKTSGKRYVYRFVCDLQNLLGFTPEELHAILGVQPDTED
The procedure, abridged: as §1

Assay [17] addresses T11, SPDEF (Homo sapiens, UniProt O95238 1-335).
T11 sequence: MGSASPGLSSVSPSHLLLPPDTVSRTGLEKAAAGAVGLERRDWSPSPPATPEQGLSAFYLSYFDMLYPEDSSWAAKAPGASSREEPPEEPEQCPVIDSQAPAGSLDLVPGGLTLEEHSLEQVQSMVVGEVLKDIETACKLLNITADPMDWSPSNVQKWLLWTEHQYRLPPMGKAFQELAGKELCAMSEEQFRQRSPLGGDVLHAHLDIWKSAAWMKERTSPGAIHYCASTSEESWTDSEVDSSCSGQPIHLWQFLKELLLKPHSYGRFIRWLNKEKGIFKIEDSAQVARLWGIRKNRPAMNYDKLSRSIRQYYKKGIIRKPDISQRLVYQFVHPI
The procedure, abridged:
as §1

The target of assay [18] is T12, ETV3 (Homo sapiens, UniProt P41162-2 1-143).
T12 sequence: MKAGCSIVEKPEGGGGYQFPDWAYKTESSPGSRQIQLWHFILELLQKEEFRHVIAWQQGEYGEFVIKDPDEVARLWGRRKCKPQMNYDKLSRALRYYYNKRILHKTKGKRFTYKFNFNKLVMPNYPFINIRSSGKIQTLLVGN
A digest of the protocol: as §1

For assay [19], the target named is ETV6 (Homo sapiens, UniProt P41212 1-452). A digest of the protocol:
as §1

Sequence of ETV6 (P41212 whole entry): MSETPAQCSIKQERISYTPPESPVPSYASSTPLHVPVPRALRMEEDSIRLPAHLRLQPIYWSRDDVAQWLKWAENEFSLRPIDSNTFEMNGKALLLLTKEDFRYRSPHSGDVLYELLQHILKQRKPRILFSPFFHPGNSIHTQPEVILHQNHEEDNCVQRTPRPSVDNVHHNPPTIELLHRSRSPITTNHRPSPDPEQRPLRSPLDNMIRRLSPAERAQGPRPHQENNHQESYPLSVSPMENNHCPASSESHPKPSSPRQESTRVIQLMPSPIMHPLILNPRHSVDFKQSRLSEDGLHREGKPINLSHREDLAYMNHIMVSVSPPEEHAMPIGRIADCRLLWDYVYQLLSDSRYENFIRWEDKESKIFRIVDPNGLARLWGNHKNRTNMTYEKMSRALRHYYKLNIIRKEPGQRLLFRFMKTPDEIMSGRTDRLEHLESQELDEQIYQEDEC
Sequence of ELF4 (Q99607 whole entry): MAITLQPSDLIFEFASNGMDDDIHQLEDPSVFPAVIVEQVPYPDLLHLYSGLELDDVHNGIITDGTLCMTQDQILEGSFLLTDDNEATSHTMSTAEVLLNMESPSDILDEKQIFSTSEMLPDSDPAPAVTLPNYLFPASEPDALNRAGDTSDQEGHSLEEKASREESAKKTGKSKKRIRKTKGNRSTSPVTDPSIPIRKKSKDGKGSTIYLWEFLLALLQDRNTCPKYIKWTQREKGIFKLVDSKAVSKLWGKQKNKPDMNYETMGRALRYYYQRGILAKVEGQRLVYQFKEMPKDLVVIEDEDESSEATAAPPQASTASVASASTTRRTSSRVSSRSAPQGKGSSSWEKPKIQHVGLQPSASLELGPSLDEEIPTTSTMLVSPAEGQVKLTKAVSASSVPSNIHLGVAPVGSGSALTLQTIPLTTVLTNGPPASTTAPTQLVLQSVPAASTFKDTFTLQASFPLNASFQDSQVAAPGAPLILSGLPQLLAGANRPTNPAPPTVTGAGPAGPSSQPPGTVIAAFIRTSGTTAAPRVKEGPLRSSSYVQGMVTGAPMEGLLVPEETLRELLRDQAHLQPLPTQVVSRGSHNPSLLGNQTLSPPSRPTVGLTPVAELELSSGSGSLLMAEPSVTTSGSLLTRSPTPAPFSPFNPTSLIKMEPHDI
Sequence of ELF1 (P32519 whole entry): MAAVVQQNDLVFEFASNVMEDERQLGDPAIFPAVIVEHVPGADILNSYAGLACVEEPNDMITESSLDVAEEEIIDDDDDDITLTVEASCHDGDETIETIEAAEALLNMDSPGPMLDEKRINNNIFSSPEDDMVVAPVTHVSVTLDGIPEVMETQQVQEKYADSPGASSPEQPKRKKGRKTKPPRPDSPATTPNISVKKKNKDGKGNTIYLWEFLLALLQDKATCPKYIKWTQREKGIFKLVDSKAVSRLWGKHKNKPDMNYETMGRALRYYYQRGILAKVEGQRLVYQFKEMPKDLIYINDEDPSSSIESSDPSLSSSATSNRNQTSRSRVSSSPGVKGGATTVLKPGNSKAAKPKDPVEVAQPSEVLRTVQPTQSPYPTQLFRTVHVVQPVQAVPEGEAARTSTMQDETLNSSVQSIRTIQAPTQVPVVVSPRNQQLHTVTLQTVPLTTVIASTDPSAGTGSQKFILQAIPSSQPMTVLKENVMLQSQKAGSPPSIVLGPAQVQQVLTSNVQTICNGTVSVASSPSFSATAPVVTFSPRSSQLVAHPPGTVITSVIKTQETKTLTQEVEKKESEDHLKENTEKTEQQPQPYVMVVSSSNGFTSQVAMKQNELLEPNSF
Sequence of ETV5 (P41161 whole entry): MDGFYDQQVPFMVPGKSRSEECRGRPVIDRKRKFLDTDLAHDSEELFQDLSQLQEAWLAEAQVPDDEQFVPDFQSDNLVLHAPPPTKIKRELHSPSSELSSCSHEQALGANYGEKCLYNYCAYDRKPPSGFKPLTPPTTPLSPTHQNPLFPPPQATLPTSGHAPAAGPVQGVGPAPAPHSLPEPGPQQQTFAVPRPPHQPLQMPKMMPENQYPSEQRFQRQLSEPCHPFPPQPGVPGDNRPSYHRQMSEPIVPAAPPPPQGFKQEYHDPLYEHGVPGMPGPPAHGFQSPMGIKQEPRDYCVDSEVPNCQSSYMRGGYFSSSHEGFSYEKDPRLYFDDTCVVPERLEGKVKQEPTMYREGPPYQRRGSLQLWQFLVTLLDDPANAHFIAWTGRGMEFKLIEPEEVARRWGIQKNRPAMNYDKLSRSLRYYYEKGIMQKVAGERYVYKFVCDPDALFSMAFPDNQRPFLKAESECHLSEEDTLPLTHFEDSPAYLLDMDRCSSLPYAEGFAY
Sequence of ETV1 (P50549 whole entry): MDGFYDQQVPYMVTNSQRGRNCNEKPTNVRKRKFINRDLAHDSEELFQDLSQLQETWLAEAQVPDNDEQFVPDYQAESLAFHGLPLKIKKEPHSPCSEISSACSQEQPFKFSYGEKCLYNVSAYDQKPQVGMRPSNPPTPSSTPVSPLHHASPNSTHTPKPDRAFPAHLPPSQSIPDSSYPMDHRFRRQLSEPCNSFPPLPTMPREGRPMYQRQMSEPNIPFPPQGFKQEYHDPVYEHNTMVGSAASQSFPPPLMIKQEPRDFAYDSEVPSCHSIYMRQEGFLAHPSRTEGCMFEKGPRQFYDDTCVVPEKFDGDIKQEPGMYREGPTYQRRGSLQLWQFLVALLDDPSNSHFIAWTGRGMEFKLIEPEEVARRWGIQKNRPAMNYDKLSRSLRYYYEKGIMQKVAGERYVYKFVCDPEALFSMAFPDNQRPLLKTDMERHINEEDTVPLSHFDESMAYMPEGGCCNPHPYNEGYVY
Sequence of SPIB (Q01892 whole entry): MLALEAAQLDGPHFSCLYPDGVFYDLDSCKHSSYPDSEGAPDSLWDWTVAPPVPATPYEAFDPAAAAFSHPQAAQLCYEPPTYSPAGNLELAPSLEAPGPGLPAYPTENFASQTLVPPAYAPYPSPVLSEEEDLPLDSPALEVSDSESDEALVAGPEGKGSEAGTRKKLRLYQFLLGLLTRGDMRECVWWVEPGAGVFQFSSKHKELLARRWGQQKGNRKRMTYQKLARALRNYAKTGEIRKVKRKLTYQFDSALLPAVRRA

CAGCCC: the binding signal in [1] is 1.16 fold enrichment (6-mer frequency, TF over GST control); in [2] it was 1.06 fold enrichment (6-mer frequency, TF over GST control); in assay [3] it was 1.18 fold enrichment (6-mer frequency, TF over GST control); in [4], 1.09 fold enrichment (6-mer frequency, TF over GST control); in assay [5] it was 1.16 fold enrichment (6-mer frequency, TF over GST control); in assay [6], 1.03 fold enrichment (6-mer frequency, TF over GST control). Further, the binding signal was 1.09 fold enrichment (6-mer frequency, TF over GST control) in [7]; 1.07 fold enrichment (6-mer frequency, TF over GST control) in assay [8]; 1.13 fold enrichment (6-mer frequency, TF over GST control) in assay [9]; 1.06 fold enrichment (6-mer frequency, TF over GST control) in assay [10]; 1.19 fold enrichment (6-mer frequency, TF over GST control) in assay [11]; 1.35 fold enrichment (6-mer frequency, TF over GST control) in [12]. For the same sequence, the binding signal in assay [13] is 1.01 fold enrichment (6-mer frequency, TF over GST control); in assay [14] it was 1.08 fold enrichment (6-mer frequency, TF over GST control); in assay [15], 1.07 fold enrichment (6-mer frequency, TF over GST control); in [16] it was 1.13 fold enrichment (6-mer frequency, TF over GST control); in assay [17], 1.02 fold enrichment (6-mer frequency, TF over GST control); in assay [18] it was 1.05 fold enrichment (6-mer frequency, TF over GST control). Besides, in assay [19], the binding signal is 1.12 fold enrichment (6-mer frequency, TF over GST control).

Values taken from paper PMC7862700, “An all-to-all approach to the identification of sequence-specific readers for epigenetic DNA modifications on cytosine”.
